Bioassay records: PubChem, National Center for Advancing Translational Sciences (NCATS)
Sampled rows, rich in hits. Any-hit rate of the full collection: about 18%.
VDR inh – blocks the human vitamin D receptor. Potency, µM, inactives show max response, negative = inhibition, hits mostly inhibitors. VDR-SRC2-3 peptide fluorescence polarization, 2 h. actives 0.93% (n = 400,000). P11473. AID 504847
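VDR–SRC2-3 interaction, FP format. Cmpds 23 nl via pintool, brief spin, 2 h ambient incubation.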
PLK1 PBD inh – blocks phosphopeptide binding to human PLK1 polo-box domain. Potency, µM, for the others: max response, negative = inhibition, hits mostly inhibitors. actives 2.8% (n = 360,000). Plk1 PBD binding of FITC phosphopeptide, fluorescence polarization. AID 720504; further: series mostly up to about 57 µM; nearly all actives have a fitted effect of over 65% in size
DT40 TDP1 no CPT – qHTS for Inhibitors of human tyrosyl-DNA phosphodiesterase 1 (TDP1): qHTS in cells in absence of CPT | DT40 Tdp1-/- hTDP1 cells, no CPT, ATP luminescence, 48 h | Potency, µM (highest dose often 46.2 µM), for inactives: at the top dose activity change, negative = growth inhibition, actives largely listed as inhibitors | actives 15% (n = 420,000) | AID 686978, 2013; further: nearly all actives have a fitted effect of over 55% in size
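Chicken DT40 Tdp1-/- cells stably complemented with human TDP1 were seeded at 400 cells/well with DMSO in place of 20 nM camptothecin. After compound pinning, cells grew at least 48 hr at 37 °C; viability read by CellTiter-Glo luminescence.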
TDP1 inh – blocks human tyrosyl-DNA phosphodiesterase 1; actives 0.28% (n = 350,000); recombinant TDP1, AlphaScreen DNA substrate cleavage; Potency, µM (top dose mostly 130 µM), without a hit: at the top dose activity change, negative = inhibition, hits mostly inhibitors; Q9NUW8; AID 485290; further: nearly all actives have a fitted effect of over 40% in size
Target sequence (Q9NUW8 whole entry, looked up): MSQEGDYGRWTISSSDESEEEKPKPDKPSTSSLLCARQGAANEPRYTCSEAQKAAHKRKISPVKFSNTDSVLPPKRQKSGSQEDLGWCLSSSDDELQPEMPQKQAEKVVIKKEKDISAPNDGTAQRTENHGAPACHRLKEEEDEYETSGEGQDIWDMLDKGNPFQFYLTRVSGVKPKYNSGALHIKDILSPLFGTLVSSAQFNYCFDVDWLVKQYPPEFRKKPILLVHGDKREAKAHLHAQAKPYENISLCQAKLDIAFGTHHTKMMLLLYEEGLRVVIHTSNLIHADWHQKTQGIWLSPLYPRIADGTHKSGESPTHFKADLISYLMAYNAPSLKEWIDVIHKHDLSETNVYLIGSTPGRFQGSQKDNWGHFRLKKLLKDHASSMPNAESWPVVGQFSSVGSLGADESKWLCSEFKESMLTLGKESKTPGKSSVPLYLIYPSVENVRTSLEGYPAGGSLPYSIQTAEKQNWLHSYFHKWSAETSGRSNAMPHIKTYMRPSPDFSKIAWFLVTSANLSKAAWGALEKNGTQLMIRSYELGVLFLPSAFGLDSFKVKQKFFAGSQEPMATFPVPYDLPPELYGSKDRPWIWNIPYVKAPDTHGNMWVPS
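Signal: AlphaScreen proximity between streptavidin donor and anti-FITC acceptor beads on intact substrate. Reaction: Tdp1 1 nM, substrate 15 nM final, 5 min RT after 15 min compound preincubation.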
GCN5L2 inh – blocks human GCN5L2 histone acetyltransferase. Q92830. GCN5L2 HAT assay, ThioGlo1 CoA-SH fluorescence. Potency, µM (highest dose often 58.9 µM), without a hit: top-dose activity change, negative = inhibition, most hits filed as inhibitors. actives 0.21% (n = 390,000). AID 504327
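GCN5L2 (20 nM) in 50mM HEPES pH 7.5, 0.1mM EDTA, 0.01% Tween-20 preincubated 15 min with compounds at room temperature. Reaction started with H3(1-25) 75uM, acetyl-CoA 70uM, ThioGlo1 50uM; CoA-thiol fluorescence (Ex340/Em540) read at 0 and 20 min.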
TDP1 cell CPT – DT40-hTDP1 cell growth loss with CPT; chicken DT40 Tdp1-/-;hTDP1 cells + 20 nM CPT, ATP luminescence, 48 h; Potency, µM (top dose mostly 46.2 µM), without a hit: top-dose activity change, negative = growth inhibition, actives largely listed as inhibitors; actives 12% (n = 420,000); further: nearly all actives have a fitted effect of over 55% in size
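Cell growth measured by CellTiter-Glo luminescence after a minimum 48 h, 37 C compound exposure with 20 nM CPT in Tdp1-knockout DT40 cells stably expressing hTDP1, seeded 400/well; qHTS titration format.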
* marks the source's active call; other numbers are inactive results; ? = inconclusive; . = no result shown; [ ] = another dose, or the depositor's remark. The call rests on the fitted dose curve; in most records, active means well fitted curve in the direction sought with a large enough effect; inconclusive means small, poorly fitted or top-dose-only effect, or another doubt; inactive means no such curve, though single readings can be large; an effect the other way counts as inactive or inconclusive. On the % scale 0 is the no-effect control and ±100 the full control effect; potency means the concentration at half of the fitted maximal effect.

SMILES | VDR inh | PLK1 PBD inh | DT40 TDP1 no CPT | TDP1 inh | GCN5L2 inh | TDP1 cell CPT
Clc1cccc(CSc2nnc(-c3c[nH]c4ccccc34)o2)c1 | 9.1% | 4.1% | ? | 7.9% | -2.5% | ?
Cc1cc(C)nc(SC2=CS(=O)(=O)c3ccccc32)n1 | -1.1% | -19.1% | 18.4µM* | 2.1% | -4.1% | ?
CCOc1ccc(N)c(SSc2cc(OCC)ccc2N)c1 | 10µM* | 1.68µM* | 5.17µM* | . | -11.5% | 2.59µM*
COc1ccccc1CN(C(=O)Cc1cccs1)C(C(=O)NC1CCCC1)c1ccncc1 (configuration not stated) | 14.3% | -9.7% | ? | 1.0% | -11.3% | ?
CNC(=O)CN1C(=O)COc2ccc(S(=O)(=O)N3CCCCCC3)cc21 | -6.8% | -1.4% | 24.4% | 1.7% | -24.1% | 1.4%
Cc1cc2nc(C3CCCCC3)c(Cc3ccccc3C(F)(F)F)n2c(C)c1Br | . | -9.4% | ? | . | . | ?
Cc1ccc2c(c1)c(=O)c(S(=O)(=O)c1ccc(C)c(C)c1)cn2CC(=O)Nc1ccccc1 | -0.3% | . | -18.8% | 3.8% | -0.3% | -1.4%
CN1c2ccccc2N(C)C1c1ccc2c(c1)OCO2 | 9.4% | -8.0% | 16.4µM* | 3.1% | -20.8% | 23.1µM*
O=C1C=CC(=O)N1 | 39.8µM* | 29.9µM* | 3.26µM* | . | -3.6% | 3.26µM*
COc1ccc(Oc2ccc3c(C(F)(F)F)cc(C(F)(F)F)nc3n2)cc1 | 27.2% | -6.6% | -1.7% | 7.1% | -17.7% | -24.3%
Cc1cc(SCC(=O)c2ccc(O)c(O)c2)n2nc(C)c(-c3ccccc3)c2n1 | -2.5% | -7.7% | 14.6µM* | . | -3.8% | 18.4µM*
Cc1ccccc1-c1cc(Nc2ccc(F)cc2)ncn1 | ? | . | ? | 8.5%[56.1 µM] | -9.1% | ?
CC(C)CC(=O)NC(c1cccs1)c1ccc2cccnc2c1O (configuration not stated) | 14.6% | -0.6% | 0.581µM* | -5.6% | -4.4% | 2.91µM*
CCOC(=O)c1c(NC(=O)CSc2nnc(-c3cccc(C)c3)n2CC)sc(C(C)=O)c1C | 7.3% | 5.5% | 23.1µM* | 5.9% | -5.3% | 23.1µM*
CSc1nc(C)c(CCO)c(=O)[nH]1 | -9.0% | -14.0% | 1.6% | 0.0% | -5.9% | 20.4%
CC(NC(=O)Cc1ccc(NS(=O)(=O)c2cccc(C(F)(F)F)c2)cc1)c1ccccn1 (configuration not stated) | -6.8% | -8.9% | -27.0% | 10.9% | -1.5% | -6.7%
Cc1ccc(C(=O)N2CCN(c3ccccc3Cl)CC2)cc1[N+](=O)[O-] | -13.2% | 7.1% | ? | 0.0% | -4.3% | 29.1µM*
COCCn1c(C)cc(C(=O)CSc2nc(C)c(C)c(C)n2)c1C | -7.4% | ? | 23.1µM* | 1.2% | -4.8% | 29.1µM*
CSc1nc(N)nc2c1ncn2CC(=O)NCCCc1ccccc1 | ? | -3.5% | 14.6µM* | 1.7% | 2.2% | ?
CCCCOc1cc(C)nc(NCc2ccccc2)n1 | 0.7% | -0.5% | 16.4µM* | -2.9% | -14.0% | 4.11µM*
N/C(=N\OC(=O)c1ccccc1)c1ccccn1 | -9.5% | -5.6% | -20.4% | -10.3% | 11.4% | -6.7%
Cc1cccc(OC(=O)c2cccnc2)c1 | 3.8% | -6.4% | 14.1% | . | -7.7% | 8.1%
Cc1ccc(NC(=O)C2CCN(C(=O)N3CCOc4ccccc43)CC2)cc1 | -18.2% | 1.1% | ? | . | -9.0% | ?
NCc1c(O)ccc2ccccc12 | . | . | . | 0.0% | -0.4% | .
O=[N+]([O-])c1ccc(-c2csc(Nc3ccccc3)n2)cc1 | 4.4% | . | 12.6µM* | . | . | ?
SMILES | VDR inh | PLK1 PBD inh | DT40 TDP1 no CPT | TDP1 inh | GCN5L2 inh | TDP1 cell CPT
CCn1c(CSCc2ccc(Cl)cc2)n[nH]c1=S | -5.2% | -15.4% | 8.2µM* | 5.0% | -7.6% | ?
C=CCNC(=O)c1c(N)n(-c2cccc(S(N)(=O)=O)c2)c2nc3ccccc3nc12 | -6.4% | -1.1% | 11.6µM* | 2.1% | -25.4% | 14.6µM*
CCn1c(CN2CCN(c3ccc(OC)cc3)CC2)nc2cc(S(=O)(=O)N(C)C)ccc21 | -0.5% | -0.1% | ? | 7.5% | 2.0% | 20.6µM*
COc1ccc(C(C)=O)cc1Cn1c(=O)cc(C)[nH]c1=O | -8.0% | -0.8% | -5.7% | 5.4% | 1.8% | 2.5%
O=C1O[C@@H](c2ccccc2)C[C@@H](O)[C@H](O)CCCc2ccccc21 | . | -3.4% | ? | . | . | -21.3%
CC(=O)N1CCc2cc(S(=O)(=O)NCCC(=O)NCCc3ccc(C)cc3)ccc21 | 13.9% | -9.0% | 16.4µM* | 4.3% | -2.7% | 29.1µM*
COc1ccc(-c2cn[nH]c2-c2ccc(OCc3ccccc3)cc2O)cc1OC | 5.7% | 2.5% | 18.4µM* | . | -15.8% | 16.4µM*
CN1c2ccccc2C(C)(C)C12CC(c1cccc(S(=O)(=O)N3CCCC3)c1)=NO2 (configuration not stated) | 2.2% | 12.3% | 16.4µM* | 5.6% | -7.7% | ?
CC1=C(C(=O)OC2CCCCCC2)C(c2c(Cl)cccc2Cl)CC(=O)N1 (configuration not stated) | -5.7% | . | ? | 0.0% | -14.5% | ?
Cn1c(=O)c2c(nc(NCCO)n2C)n(C)c1=O | 5.2% | -0.5% | -10.6% | 4.5% | 3.4% | -8.8%
CC(C)(C)[C@H]1CCC(=O)N([C@H](CN=[N+]=[N-])Cc2ccccc2)CC1 | -17.7% | -5.9% | 20µM* | . | -2.1% | 14.1µM*
Cc1ccc(NC(=O)c2oc3ccc(S(=O)(=O)N(C)C4CCCCC4)cc3c2C)cc1Cl | -0.3% | . | ? | 0.0% | -10.2% | ?
CC1CC(C)CN(C(C(=O)NC2CCCCC2)c2ccnc3ccccc23)C1 (configuration not stated) | . | -3.9% | ? | . | . | ?
COCCCNCCOc1ccccc1-c1ccccc1 | 13.8% | -1.2% | ? | -2.4% | 0.0% | 12.8%
Cc1cc2oc(=O)cc(CN(C)Cc3cccc(F)c3)c2cc1C | -6.8% | -3.9% | -6.7% | . | -3.5% | ?
O=C(Nc1ccc(Cl)c(-c2nc3cc(Cl)ccc3o2)c1)c1cc2ccccc2o1 | -14.1% | . | ? | -2.2%[12.3 µM] | -3.0% | ?
CCCCCCCC(=O)Nc1cc(C(=O)NCc2ccc(C)cc2)ccc1N1CCC2(CC1)CC(c1cccc(Br)c1)=NO2 | -19.1% | -1.5% | ? | 0.7% | -4.3% | ?
Cc1nn(C(C)(C)C)c(OC(=O)c2c(F)cccc2F)c1Sc1ccccc1 | -11.0% | . | ? | -2.9% | -4.6% | ?
